Measurements reported in PubChem BioAssay (NCI).
About 83,000 compounds went through this panel and 20% of them were active in at least one assay; those are over-represented in the sample as a whole.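 Plates (96-well) were seeded with cells, treated with compound at one concentration, and incubated for 48 hours before percent growth was determined.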 A number with no mark means an inactive call. The source made the active and inactive calls. Rule for the calls: active = growth percent below 10; inactive = the rest.

The compounds below were run on T-47D breast (assay: NCI-60 one-dose screen, 48 h (100 = growth as untreated, 0 = no growth, -100 = all killed)). Settings: 10 µM unless noted.
Work on `COc1ccc(-c2cc(-c3ccc(OC)cc3)nc(NCCCNc3ccnc4cc(Cl)ccc34)n2)cc1` yielded a growth of 89.3%.
`Cn1cc(/C=C2/C(=O)Nc3ccccc32)c2ccccc21` gave a growth of 64.7%.
`CC[C@H](CC[C@@H](C)[C@H]1CC[C@H]2[C@@H]3CC[C@@H]4CC(=O)/C(=C\c5ccncc5)C[C@]4(C)[C@H]3CC[C@]12C)C(C)C` showed a growth of 100%.
`CCOC(=O)c1c(-c2ccc(Cl)cc2)c(C#N)c2c(C#N)c(N)nn2c1N` was tested, and the growth was 46.5%.
`CC1O[C@@H]2C[C@@](O)([C@H]1O)n1c3ccccc3c3c4c(c5c6ccccc6n2c5c31)C(=O)NC4=O` (stereo not given in full) was tested, and the growth was 8.92% (active).
With `O=C1Nc2ccccc2/C1=C/c1cn(C[C@@H](O)Cn2c3ccccc3c(=O)c3ccccc32)c2ccccc12` the growth was 62.7%.
`Cc1cscc(C)c1=S` showed a growth of 96%.
In the case of `Clc1nccc2c(-c3csc(-c4c[nH]c5ccccc45)n3)c[nH]c12`, the growth is reported as 37%.
Compound `Cc1ccc2[nH]c(-c3ccc(S(C)(=O)=O)cc3)c(/C=N/N=C(N)N)c2c1` has a growth of 67.8%.
Work on `Nc1n[nH]c2ccc([C@@H]3Nc4cc5[nH]ncc5cc4[C@H]4C5CCC(C5)[C@@H]34)cc12` (stereo not given in full) yielded a growth of 51.9%.
Compound `Cc1[nH]c(C(=O)Nc2ccc(C(N)=O)cc2NC(C)C)c(Cl)c1Cl` has a growth of 82.6%.
For `COc1cc(C(=O)/C=C/c2ccc(N3CCN(C)CC3)cc2)cc(OC)c1OC`, the growth was 95.8%.
Work on `C#CCn1cnc2c(Nc3cccc(NC(=O)CCl)c3)ncnc21` yielded a growth of 34.7%.
In the case of `CC1=CCC[C@@H]2C1(C)CC[C@H](C)[C@@]2(C)CC1=CC(=O)C(SC(C)(C)C)=CC1=O` (stereo not given in full), the growth is reported as -11.8% (active).
`C/C(=N\Nc1nc(C)cs1)c1cc2ccccc2o1` showed a growth of 21.4%.
`COc1ccc(C2C(C#N)=C(N)Oc3c2sc2c(Br)cccc32)cc1` (stereo not given) gave a growth of 27.2%.
In the case of `C#Cc1cccc(Oc2ccc(NC(=O)CCl)cc2)c1`, the growth is reported as 53.9% [8.25 µM].
For `O=C1CCC(C(=O)NN(c2ccccc2)c2ccccc2)N1` (stereo not given), the growth was 103%.
`CCC(CC)(N(CC(=O)O)CC(=O)O)C(CC)(CC)N(CC(=O)O)CC(=O)O` showed a growth of 96.3%.
`CCCCN1C(=O)/C(=c2\sc3n(c2=O)NC2C(N=3)N(CC)C(=O)N2CC)c2ccccc21` (stereo not given) showed a growth of 18.7%.
`COc1ccc(C(c2cc(OC)c(OC)c(OC)c2)N2CCCC2)cc1` (stereo not given) was tested, and the growth was 89.8%.
Compound `Cc1ccc(C(=O)c2ccc(CC(=O)N/N=C/c3ccc(O)cc3O)n2C)cc1` has a growth of 50.2%.
`COc1ccc(NC(=O)c2sc3nc4c(cc3c2N)CCCC4)cc1` showed a growth of 32.4%.
`COc1cc2c3c(c1O)-c1ccccc1[C@@H]1OC(=O)N(CC2)[C@H]31` was tested, and the growth was 89.6%.
`Cc1cccc(-n2c(C)nc3ccc(N4CCCNC4=O)cc3c2=O)c1` gave a growth of 103%.
With `CCN(CC)CCCNCc1cc(-c2ccccc2)nc2cc(Cl)ccc12` the growth was -82.5% (active).
Compound `Cn1c(O)c(C(/C=C/c2ccccc2)=Nc2ccccc2N)c(=O)n(C)c1=O` has a growth of 85.5%.
With `CC1COCC(C)N1C1=C(Cl)C(=O)c2ccccc2C1=O` (stereo not given) the growth was -55.2% (active).
Compound `CC(C)(C)c1cc(C=Nc2cccc(C(F)(F)F)c2)c(O)c(C(C)(C)C)c1` has a growth of 88.5%.
Compound `Cn1cc(-c2csc(-c3cn(C(=O)OC(C)(C)C)c4ccccc34)n2)c2ccnc(Cl)c21` has a growth of 29.1%.
Work on `CN1CCCc2cc(/C=C3/SC(=S)N(CCc4ccc(O)cc4)C3=O)ccc21` yielded a growth of 84%.
`COC(=O)C1=C(C)NC(C)=C(C(=O)OCC(C)C)C1c1ccccc1[N+](=O)[O-]` (stereo not given) showed a growth of 56.1%.
With `COc1ccc(OC)c(-c2cn3nc(-c4c[nH]c5ccc(Br)cc45)sc3n2)c1` the growth was 35.2%.
`Clc1nn2c(Cn3cnc4c(NCc5ccccc5)ncnc43)nnc2c2ccccc12` gave a growth of 18.2%.
For `N#Cc1c(-c2ccccc2)nc2c(c(-c3ccccc3)nn2-c2ccccc2)c1-c1ccc(N2CCOCC2)cc1`, the growth was 96.7%.
In the case of `CC(O)c1ncc(/C=C2\SC(=S)N(Cc3ccccc3)C2=O)s1` (stereo not given), the growth is reported as 42.4%.
Work on `O=C(Nc1ccccc1O)c1ccccc1Nc1ccnc(C(F)(F)F)c1` yielded a growth of 88.4%.
Work on `O=C(Cn1nnc([N+](=O)[O-])n1)c1ccccc1` yielded a growth of 78.9%.
Work on `Cc1ccc(-c2nc(C(Cl)Cl)nc3cc(C)nn23)cc1` yielded a growth of 40.9%.
`O=C(N/N=C/c1ccc([N+](=O)[O-])cc1)c1ccc2nc(-c3ccc(Cl)cc3)[nH]c2c1` showed a growth of 10.5%.

What follows are compounds tested on BT-549 breast in the same assay as above. Settings: 10 µM unless noted.
For `COc1ccc(-c2cc(-c3ccc(OC)cc3)nc(NCCCNc3ccnc4cc(Cl)ccc34)n2)cc1`, the growth was 81.2%.
`Cn1cc(/C=C2/C(=O)Nc3ccccc32)c2ccccc21` was tested, and the growth was 88.4%.
`CC[C@H](CC[C@@H](C)[C@H]1CC[C@H]2[C@@H]3CC[C@@H]4CC(=O)/C(=C\c5ccncc5)C[C@]4(C)[C@H]3CC[C@]12C)C(C)C` showed a growth of 95.2%.
With `CCOC(=O)c1c(-c2ccc(Cl)cc2)c(C#N)c2c(C#N)c(N)nn2c1N` the growth was 68.5%.
In the case of `CC1O[C@@H]2C[C@@](O)([C@H]1O)n1c3ccccc3c3c4c(c5c6ccccc6n2c5c31)C(=O)NC4=O` (stereo not given in full), the growth is reported as 36.3%.
Work on `O=C1Nc2ccccc2/C1=C/c1cn(C[C@@H](O)Cn2c3ccccc3c(=O)c3ccccc32)c2ccccc12` yielded a growth of 73.3%.
In the case of `Cc1cscc(C)c1=S`, the growth is reported as 99.7%.
`Clc1nccc2c(-c3csc(-c4c[nH]c5ccccc45)n3)c[nH]c12` gave a growth of 65.7%.
For `Cc1ccc2[nH]c(-c3ccc(S(C)(=O)=O)cc3)c(/C=N/N=C(N)N)c2c1`, the growth was 76.9%.
`Nc1n[nH]c2ccc([C@@H]3Nc4cc5[nH]ncc5cc4[C@H]4C5CCC(C5)[C@@H]34)cc12` (stereo not given in full) was tested, and the growth was 11.3%.
`Cc1[nH]c(C(=O)Nc2ccc(C(N)=O)cc2NC(C)C)c(Cl)c1Cl` gave a growth of 93%.
With `COc1cc(C(=O)/C=C/c2ccc(N3CCN(C)CC3)cc2)cc(OC)c1OC` the growth was 100%.
In the case of `C#CCn1cnc2c(Nc3cccc(NC(=O)CCl)c3)ncnc21`, the growth is reported as 35.1%.
`CC1=CCC[C@@H]2C1(C)CC[C@H](C)[C@@]2(C)CC1=CC(=O)C(SC(C)(C)C)=CC1=O` (stereo not given in full) showed a growth of 80.5%.
With `C/C(=N\Nc1nc(C)cs1)c1cc2ccccc2o1` the growth was 99.3%.
Compound `COc1ccc(C2C(C#N)=C(N)Oc3c2sc2c(Br)cccc32)cc1` (stereo not given) has a growth of 34.4%.
`C#Cc1cccc(Oc2ccc(NC(=O)CCl)cc2)c1` gave a growth of 38.7% [8.25 µM].
For `O=C1CCC(C(=O)NN(c2ccccc2)c2ccccc2)N1` (stereo not given), the growth was 30.2%.
Compound `CCC(CC)(N(CC(=O)O)CC(=O)O)C(CC)(CC)N(CC(=O)O)CC(=O)O` has a growth of 117%.
For `CCCCN1C(=O)/C(=c2\sc3n(c2=O)NC2C(N=3)N(CC)C(=O)N2CC)c2ccccc21` (stereo not given), the growth was 73.4%.
`COc1ccc(C(c2cc(OC)c(OC)c(OC)c2)N2CCCC2)cc1` (stereo not given) was tested, and the growth was 81.6%.
For `Cc1ccc(C(=O)c2ccc(CC(=O)N/N=C/c3ccc(O)cc3O)n2C)cc1`, the growth was 50.8%.
`COc1ccc(NC(=O)c2sc3nc4c(cc3c2N)CCCC4)cc1` was tested, and the growth was 51.3%.
With `COc1cc2c3c(c1O)-c1ccccc1[C@@H]1OC(=O)N(CC2)[C@H]31` the growth was 111%.
With `Cc1cccc(-n2c(C)nc3ccc(N4CCCNC4=O)cc3c2=O)c1` the growth was 108%.
With `CCN(CC)CCCNCc1cc(-c2ccccc2)nc2cc(Cl)ccc12` the growth was 40.1%.
With `Cn1c(O)c(C(/C=C/c2ccccc2)=Nc2ccccc2N)c(=O)n(C)c1=O` the growth was 121%.
Compound `CC1COCC(C)N1C1=C(Cl)C(=O)c2ccccc2C1=O` (stereo not given) has a growth of 76%.
With `CC(C)(C)c1cc(C=Nc2cccc(C(F)(F)F)c2)c(O)c(C(C)(C)C)c1` the growth was 106%.
Compound `Cn1cc(-c2csc(-c3cn(C(=O)OC(C)(C)C)c4ccccc34)n2)c2ccnc(Cl)c21` has a growth of 84.2%.
With `CN1CCCc2cc(/C=C3/SC(=S)N(CCc4ccc(O)cc4)C3=O)ccc21` the growth was 84.9%.
Compound `COC(=O)C1=C(C)NC(C)=C(C(=O)OCC(C)C)C1c1ccccc1[N+](=O)[O-]` (stereo not given) has a growth of 59.5%.
Work on `COc1ccc(OC)c(-c2cn3nc(-c4c[nH]c5ccc(Br)cc45)sc3n2)c1` yielded a growth of 76.2%.
In the case of `Clc1nn2c(Cn3cnc4c(NCc5ccccc5)ncnc43)nnc2c2ccccc12`, the growth is reported as 25.8%.
`N#Cc1c(-c2ccccc2)nc2c(c(-c3ccccc3)nn2-c2ccccc2)c1-c1ccc(N2CCOCC2)cc1` gave a growth of 99.8%.
`CC(O)c1ncc(/C=C2\SC(=S)N(Cc3ccccc3)C2=O)s1` (stereo not given) showed a growth of 92.9%.
Work on `O=C(Nc1ccccc1O)c1ccccc1Nc1ccnc(C(F)(F)F)c1` yielded a growth of 112%.
Work on `O=C(Cn1nnc([N+](=O)[O-])n1)c1ccccc1` yielded a growth of 113%.
For `Cc1ccc(-c2nc(C(Cl)Cl)nc3cc(C)nn23)cc1`, the growth was 55.5%.
`O=C(N/N=C/c1ccc([N+](=O)[O-])cc1)c1ccc2nc(-c3ccc(Cl)cc3)[nH]c2c1` was tested, and the growth was 14%.
